Source: PubChem BioAssay (Tox21)
“And” between values parts separate entries of the source, which are not always exact repeats. Equal entries are not always repeated. Inconclusive results are not listed. A call without a number means that no potency is given here. Some compounds were tested as several samples or in several runs, with calls that do not always agree. The source made the active and inactive calls. The call rests on the fitted dose curve.
Potency means the concentration at half of the fitted maximal effect.

Assay: p53 small molecule agonists, cell-based qHTS assay with human liver microsomes: qHTS cell viability counter screen (AID 1963579); further: nearly all actives have a fitted effect of over 45% in size
Conditions: p53RE-bla HCT-116 viability, ATP luminescence, 16 h, HLM; series mostly up to 66 µM
From the text: National Center for Advancing Translational Sciences [NCATS]
Division of Preclinical Innovation [DPI]
U.S. Environmental Protection Agency [EPA]
National Institutes of Environmental Health Sciences [NIEHS]
National Toxicology Program [NTP]
U.S. Food and Drug Administration [FDA]
p53, a tumor suppressor protein, is activated following cellular insult, including DNA damage and other cellular stresses. The activation of p53 regulates cell fate by inducing DNA repair, cell cycle arrest, apoptosis, or cellular senescence. The activation of p53, therefore, is a good indicator of DNA damage and other cellular stresses. […] The activation of the reporter gene under culture conditions can be detected by fluorescence intensity. This cell line was used to screen the Tox21 10K compound library in the condition of presence of human liver microsomes and to identify agonists that activate the p53 signaling pathway after in vitro metabolic activation (Ooka et al., Archive of Toxicology 96:1975-1987, 2022).
Tox21 Assay Protocol Summary:
The p53RE-bla cells were dispensed at 4,000cells/3ul/well in 1536-well black-clear bottom plates. After the assay plates were incubated at 37 C, 5% CO2 incubator for 5 hours, 23 nL of compounds dissolved in DMSO, positive controls or DMSO only was transferred to the assay plate. Following compound addition, 3 uL of human liver microsomes (XenoTech, Kansas City, KS) at final concentration of 0.5 mg/mL and 1uL of B-Nicotinamide adenine dinucleotide 2'-phosphate (NADPH) at final concentration of 0.5 mg/mL were transferred to the assay plate. The plates were incubated at 37 C for 16 hours. 1 uL of LiveBLAzer detection mixture was added to each well and the plates were incubated at room temperature in the dark for 2 h. Fluorescence intensity at 460 and 530 nm emission and 405 nm excitation were measured by an Envision plate reader. For cell viability readout that measures cytotoxicity, 4 ul/well of CellTiter-Glo reagent was added into the assay plates using a Flying Reagent Dispenser. After 30 min incubation at room temperature, the luminescence intensity in the plates was measured using a ViewLux plate reader.
With Nc1ncnc2nc[nH]c12 the Potency was “inactive”. For Cc1ccc(C)c(S(=O)(=O)O)c1, the Potency was “inactive”. With CC(=O)c1nccs1 the Potency was “inactive”. For CCCC[P+](CCCC)(CCCC)CCCC, the Potency was “inactive”. With O=C(O)c1ccccc1C(=O)O the Potency was “inactive”. With CCCCOCCOCCOC(C)=O the Potency was “inactive”. With Cc1[nH]c(=O)c(C#N)cc1-c1ccncc1 the Potency was “inactive”. With O=C(OCc1ccccc1)c1ccccc1 the Potency was “inactive”. For OCCOCCOCCOCCO, the Potency was “inactive”. With N[C@@H](Cc1cc(I)c(Oc2cc(I)c(O)c(I)c2)c(I)c1)C(=O)O the Potency was “inactive”. In the case of O=C(O)c1ccc(C(=O)O)cc1, the Potency is reported as “inactive”. In the case of CN1C(=O)CC[C@H]1c1cccnc1, the Potency is reported as “inactive”. In the case of CC(C)(Oc1ccc(C2CC2(Cl)Cl)cc1)C(=O)O (stereo not given), the Potency is reported as “inactive”. For CC(C)=CCO, the Potency was “inactive”. With C/C=C/c1ccc(OC)cc1 the Potency was “inactive”. With CC1(C)OC(=O)NC1=O the Potency was “inactive”. For CCCCCCc1ccc(O)cc1O, the Potency was “inactive”. For CCCCCCCCCCO, the Potency was “inactive”. With NC(=O)NC(N)=O the Potency was “inactive”. With CCCCCCCCCCN the Potency was “inactive”. With O=C(c1cc(O)c(O)c(O)c1)c1ccc(O)c(O)c1O the Potency was “inactive”. For CC(=O)CCC=C(C)C, the Potency was “inactive”. For Cc1c(C(N)=O)cc([N+](=O)[O-])cc1[N+](=O)[O-], the Potency was “inactive”. With c1ccc(OCCOc2ccccc2)cc1 the Potency was “inactive”. In the case of CCCCCCCCCCCCN, the Potency is reported as “inactive and 40.8 µM (active)”. With CCc1cccc2c3c([nH]c12)C(CC)(CC(=O)O)OCC3 (stereo not given) the Potency was “inactive”. For CCN(CCN)c1cccc(C)c1, the Potency was “inactive”. With CCN1CCCC1=O the Potency was “inactive”. In the case of Cc1ncc([N+](=O)[O-])n1C, the Potency is reported as “inactive”. For CC1CCC2CC1C2(C)C (stereo not given), the Potency was “inactive”. With NC(=O)N/N=C/c1ccc([N+](=O)[O-])o1 the Potency was “inactive”. With N#Cc1ccccc1 the Potency was “inactive”. With CC(=O)OC(C)C the Potency was “inactive”. For Cn1c([N+](=O)[O-])cnc1COC(N)=O, the Potency was “inactive”. With N[C@@H](Cc1cc(I)c(Oc2ccc(O)c(I)c2)c(I)c1)C(=O)O the Potency was “inactive”. For C=Cc1cccc(C)c1, the Potency was “inactive”. In the case of CC(=O)c1ccccc1, the Potency is reported as “inactive”. With COc1cc(OC)c(C(=O)CCCN2CCCC2)c(OC)c1 the Potency was “inactive”. In the case of CC(C)(C)C1CCC(O)CC1 (stereo not given), the Potency is reported as “inactive”. With CCCCCCCC(=O)OCC(COC(=O)CCCCCCC)OC(=O)CCCCCCC the Potency was “inactive”.
